Screening results: PubChem BioAssay, several laboratories
Hits are enriched below; roughly 2.2% of the tested compounds scored in any of these assays.
aSyn 5UTR inh: MLPCN primary screen, SNCA 5' untranslated region; alpha-synuclein 5'UTR reporter, inhibitor activity; inhibition, % (tested at 7.5 µM); 300,000 tested, 0.82% active; AID 1813, 2009; in the data active = inhibition above about 60%;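 also: H4 neuroglioblastoma cells stably carrying SNCA 5'UTR luciferase fusion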
BaF3 tox: parental Ba/F3 cell viability inhibition, counter-screen for JAK2V617F inhibitor project, murine pro-B, CellTiter-Glo luminescence. CellTiter-Glo ATP luminescence. inhibition, % at 5.6 µM. 220,000 tested, 1.1% active. AID 1486, 2009;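 active = inhibition above a per-campaign cutoff, the mean inhibition of all tested compounds plus 3 SD, cut at about 27% in these data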
APP 5UTR inh: inhibitors of APP translation via 5'UTR reporter, primary screen, APP 5'UTR luciferase, SH-SY5Y cells; SH-SY5Y APP 5'UTR-luciferase reporter, luminescence; inhibition, % at 2 µM; 190,000 tested, 0.82% active; AID 1285, 2008;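 active = inhibition above a set limit, derived from the sample mean plus 3 SD, cut at about 45% in these data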
IEC-6 tox: cytotoxicity in IEC-6 intestinal epithelial cells, primary screen, cytotoxicity control for KLF5 inhibitor project, cell-based, luminescence. AID 1825, 2009. 290,000 tested, 0.78% active. inhibition, % at 5 µM. IEC-6 cytotoxicity, luminescence viability
Ba/F3 V617F tox: reduced viability of JAK2V617F-dependent Ba/F3 cells, primary screen, JAK2V617F inhibitor project, cell-based, Ba/F3 EpoR-JAK2V617F, luminescence. inhibition, % at 5.6 µM. AID 1446, 2008. ATP luminescence. 220,000 tested, 1.1% active;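 active = inhibition above the campaign mean plus 3 SD over all tested compounds, cut at about 24% in these data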;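 also: cytokine-independent growth of Ba/F3 cells driven by EpoR plus mutant JAK2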
KLF5 inh: KLF5 expression inhibitors, primary screen, DLD-1 cells, luminescence; DLD-1 KLF5 promoter-luciferase reporter; inhibition, % at 5 µM; 290,000 tested, 0.23% active; AID 1700, 2009;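 active = inhibition above a per-plate limit of that plate's mean compound inhibition plus 3 SD, cut at about 60% in these data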;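 also: higher means less KLF5 promoter-driven luciferase light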
IEC-6 cytotox cf: cytotoxic compounds in IEC-6 epithelial cells, confirmation, cytotoxicity control, cell-based, luminescence. shares compounds with IEC-6 tox. IEC-6 rat intestinal epithelial viability. inhibition, % at 5 µM. 1,900 tested, 63% active. AID 1907, 2009
Large screens that a line does not name were inactive (follow-up assays come after a bar, where shown). Rule as the data show it, unless noted: active = inhibition above about 22%; inactive = the rest.

COc1ccccc1NC(=O)NC1CCCCCCC1	none (no result: aSyn 5UTR inh, BaF3 tox, APP 5UTR inh, Ba/F3 V617F tox)
CSc1nccc(-c2nn(-c3ccc(C)cc3)ccc2=O)n1	BaF3 tox 75.6, IEC-6 tox 51.2, Ba/F3 V617F tox 75.1 | IEC-6 cytotox cf 38.5
Cc1[nH]n(-c2ccccc2)c(=O)c1/C=N/NC(=O)c1ccccc1F	IEC-6 tox 30.0 (no result: BaF3 tox, APP 5UTR inh, Ba/F3 V617F tox) | IEC-6 cytotox cf inactive
COc1ccc(NC(=O)Cc2ccc(-c3ccccc3)cc2)cn1	IEC-6 tox 40.1 | IEC-6 cytotox cf inactive
O=C(Nc1ccc2oc(-c3cccnc3)nc2c1)c1ccc(Br)o1	none
CCOC(=O)C1CCN(S(=O)(=O)c2c(Cl)ccc3nonc23)CC1	IEC-6 tox 99.7 (no result: BaF3 tox, APP 5UTR inh, Ba/F3 V617F tox) | IEC-6 cytotox cf 41.2
COc1ccc(C(CNc2nc(-c3cccnc3)nc3ccccc23)N(C)C)cc1 (configuration not stated)	none (no result: BaF3 tox, APP 5UTR inh, Ba/F3 V617F tox)
CNc1nc(-c2ccccn2)nnc1-c1ccccc1	none
COc1ccccc1N(CC(=O)NCCN1CCOCC1)S(=O)(=O)c1ccc(C)cc1	none (no result: BaF3 tox, APP 5UTR inh, IEC-6 tox, Ba/F3 V617F tox, KLF5 inh)
COc1ccccc1C(=O)NNC(=S)NC(=O)c1cccs1	aSyn 5UTR inh 73.2, IEC-6 tox 47.7 (no result: BaF3 tox, APP 5UTR inh, Ba/F3 V617F tox) | IEC-6 cytotox cf 28.0
S=C(Nc1ccccc1)Nc1nccs1	IEC-6 tox 42 (no result: APP 5UTR inh) | IEC-6 cytotox cf inactive
O=C(CCN1CCN(c2ccccc2F)CC1)Nc1cccc(F)c1	none (no result: BaF3 tox, APP 5UTR inh, Ba/F3 V617F tox)
Cc1nn(-c2ccc(Cl)cc2)c(=O)c2ccccc12	none
CCOC(=O)C1=C(C)N(CCCC(=O)O)C(=O)NC1c1ccc(C(F)(F)F)cc1 (configuration not stated)	none (no result: BaF3 tox, APP 5UTR inh, IEC-6 tox, Ba/F3 V617F tox, KLF5 inh)
CCCCNC(=S)NCC(c1ccccc1)c1c[nH]c2ccccc12 (configuration not stated)	none (no result: BaF3 tox, APP 5UTR inh, Ba/F3 V617F tox)
O=c1[nH]n(Cc2ccccc2)c(=O)c2ccccc12	IEC-6 tox 31 | IEC-6 cytotox cf 38
COc1ccc(CNC(=O)C2CCCN2S(=O)(=O)c2ccc(F)cc2)cc1 (configuration not stated)	none
COc1ccccc1-c1cc(C(=O)Nc2cccnc2)no1	aSyn 5UTR inh inconclusive, BaF3 tox 57, APP 5UTR inh 96, IEC-6 tox 58, Ba/F3 V617F tox 75 | IEC-6 cytotox cf 39
O=C(NCc1cccs1)c1cc(S(=O)(=O)N2CCOCC2)c(Cl)cc1Cl	none (no result: BaF3 tox, APP 5UTR inh, Ba/F3 V617F tox)
COc1ccc([N+](=O)[O-])cc1Nc1c2ccccc2nc2ccccc12	aSyn 5UTR inh 76.5, IEC-6 tox 79.0, KLF5 inh 66.4 (no result: BaF3 tox, APP 5UTR inh, Ba/F3 V617F tox) | IEC-6 cytotox cf 71.7
COc1ccc(NC(=O)CSc2nnc3ccc(-c4ccccn4)nn23)cc1OC	none (no result: BaF3 tox, APP 5UTR inh, IEC-6 tox, Ba/F3 V617F tox, KLF5 inh)
CC1=Nc2cc(C(=O)NCC3CCCO3)ccc2Sc2ccc(C)cc21 (configuration not stated)	IEC-6 tox 79 (no result: BaF3 tox, APP 5UTR inh, Ba/F3 V617F tox) | IEC-6 cytotox cf 53
Cc1cc(C)c2sc(NC(=O)c3ccc([N+](=O)[O-])o3)nc2c1	IEC-6 tox 99 (no result: BaF3 tox, APP 5UTR inh, Ba/F3 V617F tox) | IEC-6 cytotox cf 47
COc1ccc(-c2cc(C(=O)N/N=C(\C)c3cccnc3)c3cc(C)ccc3n2)cc1OC	IEC-6 tox 34 (no result: BaF3 tox, APP 5UTR inh, Ba/F3 V617F tox) | IEC-6 cytotox cf inactive
COc1ccc(N2C(=O)C(CC(N)=O)N(NC(=O)c3cccc(OC)c3)C2=S)cc1 (configuration not stated)	none
COc1ccccc1C1NC(=O)NC(C)=C1C(=O)OC1CCCC(C)C1 (configuration not stated)	none (no result: BaF3 tox, APP 5UTR inh, Ba/F3 V617F tox)
Cc1ccc(C(=O)NC(C#N)=C(Cl)Cl)cc1	APP 5UTR inh 58, IEC-6 tox 70 | IEC-6 cytotox cf inactive
COc1ccccc1C(=O)N(C)c1nnc(-c2ccccc2)s1	none (no result: BaF3 tox, APP 5UTR inh, Ba/F3 V617F tox)
COc1ccccc1N1CCN(c2ccnc3cc(Cl)ccc23)CC1	aSyn 5UTR inh 87, IEC-6 tox 65 (no result: BaF3 tox, APP 5UTR inh, Ba/F3 V617F tox) | IEC-6 cytotox cf 53
CCC1CCCCN1CCCNC(=O)C1CCN(Cc2nc(-c3ccc(Cl)cc3)oc2C)CC1 (configuration not stated)	IEC-6 tox 47.4 (no result: BaF3 tox, APP 5UTR inh, Ba/F3 V617F tox) | IEC-6 cytotox cf 69.6
COc1ccc(OC)c(Nc2nc(C)nc3c2oc2ccccc23)c1	IEC-6 tox 26.3 (no result: BaF3 tox, APP 5UTR inh, Ba/F3 V617F tox) | IEC-6 cytotox cf 23.3
CCOc1ccc2c(c1)C(=O)C(=O)N2CC1COc2ccccc2O1 (configuration not stated)	IEC-6 tox 72 (no result: BaF3 tox, APP 5UTR inh, Ba/F3 V617F tox) | IEC-6 cytotox cf inactive
CC1=NN(c2nc3ccccc3[nH]2)C(=O)/C1=C/N(C)C	BaF3 tox 53, IEC-6 tox 40, Ba/F3 V617F tox 58 (no result: aSyn 5UTR inh) | IEC-6 cytotox cf 68
COc1ccc(C)cc1S(=O)(=O)NCC(c1ccc2c(c1)OCO2)N1CCN(C)CC1 (configuration not stated)	none (no result: BaF3 tox, APP 5UTR inh, IEC-6 tox, Ba/F3 V617F tox, KLF5 inh)
Cc1cc(NCc2ccccn2)n2ncc(-c3ccc(Cl)cc3)c2n1	IEC-6 tox 29 (no result: APP 5UTR inh) | IEC-6 cytotox cf 30
Cc1ccc2c(CN(C)Cc3cccc(F)c3)cc(=O)oc2c1C	IEC-6 tox 40.8 (no result: BaF3 tox, APP 5UTR inh, Ba/F3 V617F tox) | IEC-6 cytotox cf 24.0
Cn1cnc([N+](=O)[O-])c1NC(C)(C)C	none
CC(=O)N1CCN(c2ccc(NC(=O)c3ccc([N+](=O)[O-])o3)cc2Cl)CC1	IEC-6 tox 101 (no result: BaF3 tox, APP 5UTR inh, Ba/F3 V617F tox) | IEC-6 cytotox cf 48
O=C(CCl)N1CCCC1c1ccc2c(c1)OCCO2 (configuration not stated)	IEC-6 tox 77.6 (no result: BaF3 tox, APP 5UTR inh, Ba/F3 V617F tox) | IEC-6 cytotox cf 24.4
Cc1cc(NCc2ccccn2)n2nc(C)c(-c3ccc(Cl)cc3)c2n1	none (no result: aSyn 5UTR inh, APP 5UTR inh)
CCCN(CCC)S(=O)(=O)c1ccc(C(=O)Nc2nnc(CSC)o2)cc1	none
COc1cccc(C2NC(=S)NC(C)=C2C(=O)c2ccccc2)c1OC (configuration not stated)	BaF3 tox 78.3, APP 5UTR inh 77.6, IEC-6 tox 68.3, Ba/F3 V617F tox 84.1 | IEC-6 cytotox cf 50.4
O=C(c1ccco1)N1CCN(Cc2ccccc2C(F)(F)F)CC1	none (no result: aSyn 5UTR inh)
Cc1ccccc1OCC(=O)NNC(=O)Nc1ccc(Cl)cc1	IEC-6 tox 67 | IEC-6 cytotox cf 29
